# Experimental data as given in PubChem BioAssay (EPA / NIEHS).
# Inconclusive results are not listed. The source made the active and inactive calls. Rule for the calls: active = hit-call score of the fitted dose curve at least 0.9, where 1 is the maximum; inconclusive = response in the unintended direction; inactive = score below 0.9.
# How the values were obtained:
# [1] = ACEA_AR_agonist_AUC_viability: ACEA Biosciences xCELLigence Real-Time Cell Analysis on Androgen Receptor Agonism for Viability (AID 2283775);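 note: viability read 80 hours after compound addition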
# Method in brief: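 Read-out is area under the impedance curve at 80 h post-dose in 22Rv1 cells, with DMSO as baseline and signal loss taken as reduced viability. Compounds ran in duplicate from 100 uM final.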
# [2] = ACEA_AR_antagonist_AUC_viability: ACEA Biosciences xCELLigence Real-Time Cell Analysis on Androgen Receptor Antagonism for Viability (AID 2283776);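 note: 22Rv1 human prostate cancer cells growing on impedance electrode plates; area under impedance growth curve at 80 h after dosing as viability; hits lower the growth signal relative to DMSO meaning cytotoxicity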
# Method in brief: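 Real-time electrical impedance tracks 22Rv1 proliferation after continuous compound exposure (top 100 uM final, 1:4 steps, 8 concentrations). The 80 h area-under-curve serves as the cytotoxicity readout relative to DMSO.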
# [3] = ArunA_Migration_hNP: ArunA Biomedical's Oris Neuroprogenitor (hNP) Cell Migration Assay (AID 2283754)
# Method in brief: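 Human H9-derived hNP1 neuroprogenitors on Matrigel with LIF/bFGF, plated around seeding stoppers for 16 h at 37C; stoppers removed at start of 72 h chemical exposure. Calcein-AM staining, fluorescence 494/517 nm in detection zone; loss-of-signal vs DMSO; cytochalasin D control.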
# [4] = ArunA_Migration_hNC: ArunA Biomedical's Oris Neural Crest (hNC) Cell Migration Assay (AID 2283755)
# Method in brief: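 Human H9-derived neural crest stem cells, 60,000/well on Matrigel, 16 h at 37C, then 72 h chemical exposure after seeding-stopper removal. Migration into detection zone read as calcein-AM fluorescence (ex494/em517), relative to DMSO.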
# [5] = ArunA_NOG_NucleusCount: ArunA Biomedical's Neurite Outgrowth (NOG) Assay for Nucleus Count (AID 2283756)
# Method in brief: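 Human H9-derived differentiated neurons were exposed for 48 h right after seeding. Hoechst-stained nuclei gated by size and intensity were counted by automated high-content imaging as viable neurons. Loss of signal vs DMSO.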
# [6] = ArunA_NOG_NeuriteLength: ArunA Biomedical's Neurite Outgrowth (NOG) Assay for Neurite Length (AID 2283757)
# Method in brief: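 Differentiated human H9-derived neurons were exposed for 48 h from seeding, then stained with Hoechst and βIII-tubulin. Automated high-content imaging gave total neurite length per valid neuron, counting processes >10 um. Loss of signal was scored versus DMSO.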
# [7] = ArunA_NOG_NeuritesPerNeuron: ArunA Biomedical's Neurite Outgrowth (NOG) Assay for Neurites Per Neuron (AID 2283758)
# Method in brief: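 Differentiated human H9-derived neurons exposed to chemicals for 48 h from seeding, then stained with Hoechst and βIII-tubulin/DyLight 488. Automated imaging counted neurites (processes >10 um) per valid neuron; loss of signal versus DMSO scored.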
# [8] = molecular target: zebrafish Estrogen Receptor (ESR1), esr1 (gene 259252) (UniProt P57717); assay: ATG_zfER1_XSP1: Attagene TRANS-FACTORIAL Multi-Species (XSP1) HepG2 Assay for zebrafish Estrogen Receptor (ESR1) (AID 2283772)
# zebrafish Estrogen Receptor (ESR1), esr1 (gene 259252), sequence (P57717 whole entry, looked up, the tested form may be a part): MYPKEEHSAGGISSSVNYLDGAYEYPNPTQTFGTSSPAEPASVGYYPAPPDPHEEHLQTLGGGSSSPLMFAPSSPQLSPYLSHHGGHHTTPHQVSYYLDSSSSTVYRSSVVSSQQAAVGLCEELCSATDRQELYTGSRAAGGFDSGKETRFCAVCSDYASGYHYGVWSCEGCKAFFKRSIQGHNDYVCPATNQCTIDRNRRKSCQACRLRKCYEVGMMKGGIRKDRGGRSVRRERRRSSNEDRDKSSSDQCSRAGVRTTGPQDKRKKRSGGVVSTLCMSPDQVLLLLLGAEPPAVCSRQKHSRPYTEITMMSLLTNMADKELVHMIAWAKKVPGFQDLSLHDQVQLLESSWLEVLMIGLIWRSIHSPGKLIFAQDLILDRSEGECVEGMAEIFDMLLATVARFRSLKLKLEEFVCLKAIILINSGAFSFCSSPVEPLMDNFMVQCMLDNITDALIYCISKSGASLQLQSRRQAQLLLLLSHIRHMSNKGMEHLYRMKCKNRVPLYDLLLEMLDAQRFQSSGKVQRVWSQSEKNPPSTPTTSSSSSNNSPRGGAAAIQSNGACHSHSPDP
# Method in brief: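 HepG2 cells were transiently transfected with multiplexed GAL4-UAS reporter units driven by chimeric NR-GAL4 proteins, dosed for 24 h with 3 nM 6-alpha-fluorotestosterone present, and reporter mRNA quantified by RT-PCR and capillary electrophoresis versus DMSO.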
# [9] = tested on: zebrafish Estrogen Receptor (ESR2B), gene 317733; assay: ATG_zfER2b_XSP1: Attagene TRANS-FACTORIAL Multi-Species (XSP1) HepG2 Assay for zebrafish Estrogen Receptor (ESR2B) (AID 2283773)
# Method in brief: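 HepG2 cells transiently transfected with GAL4-UAS reporter units for chimeric zebrafish ER2b-Gal4, with 3 nM 6-alpha-fluorotestosterone present; reporter mRNA measured 24 h after dosing by RT-PCR and capillary electrophoresis, gain versus DMSO.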
# [10] = tested on: frog Estrogen Receptor (ESR2), gene 100174814; assay: ATG_frER2_XSP1: Attagene TRANS-FACTORIAL Multi-Species (XSP1) HepG2 Assay for frog Estrogen Receptor (ESR2) (AID 2283774)
# Method in brief: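 HepG2 cells transiently transfected with GAL4-UAS reporter units expressing chimeric frog ER-Gal4; 3 nM 6-alpha-fluorotestosterone present. After 24 h dosing, reporter mRNA quantified by RT-PCR and capillary electrophoresis; gain-of-signal fitted relative to DMSO.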
# [11] = tested on: frog Estrogen Receptor (ESR1), gene 398734; assay: ATG_frER1_XSP1: Attagene TRANS-FACTORIAL Multi-Species (XSP1) HepG2 Assay for frog Estrogen Receptor (ESR1) (AID 2283777)
# Method in brief: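 HepG2 cells transiently transfected with frog ER–GAL4 chimera and GAL4-UAS reporter, with 3 nM 6-alpha-fluorotestosterone present; 24 h dosing, reporter mRNA quantified by RT-PCR and capillary electrophoresis, gain of signal versus DMSO.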
# [12] = tested on: zebrafish Estrogen Receptor (ESR2A), gene 317734; assay: ATG_zfER2a_XSP1: Attagene TRANS-FACTORIAL Multi-Species (XSP1) HepG2 Assay for zebrafish Estrogen Receptor (ESR2A) (AID 2283778)
# Method in brief: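 HepG2 cells transiently transfected with GAL4-UAS reporter units driven by a zebrafish ESR2A–Gal4 chimera; 24 h compound exposure with 3 nM 6-alpha-fluorotestosterone present. Reporter mRNA measured by RT-PCR with fluorescent capillary electrophoresis, fitted positive versus DMSO.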
# [13] = molecular target: chicken Estrogen Receptor (ESR1), ESR1 (gene 396099) (UniProt P06212); assay: ATG_chERa_XSP1: Attagene TRANS-FACTORIAL Multi-Species (XSP1) HepG2 Assay for chicken Estrogen Receptor (ESR1) (AID 2283779)
# chicken Estrogen Receptor (ESR1), ESR1 (gene 396099), sequence (P06212 whole entry, looked up, the tested form may be a part): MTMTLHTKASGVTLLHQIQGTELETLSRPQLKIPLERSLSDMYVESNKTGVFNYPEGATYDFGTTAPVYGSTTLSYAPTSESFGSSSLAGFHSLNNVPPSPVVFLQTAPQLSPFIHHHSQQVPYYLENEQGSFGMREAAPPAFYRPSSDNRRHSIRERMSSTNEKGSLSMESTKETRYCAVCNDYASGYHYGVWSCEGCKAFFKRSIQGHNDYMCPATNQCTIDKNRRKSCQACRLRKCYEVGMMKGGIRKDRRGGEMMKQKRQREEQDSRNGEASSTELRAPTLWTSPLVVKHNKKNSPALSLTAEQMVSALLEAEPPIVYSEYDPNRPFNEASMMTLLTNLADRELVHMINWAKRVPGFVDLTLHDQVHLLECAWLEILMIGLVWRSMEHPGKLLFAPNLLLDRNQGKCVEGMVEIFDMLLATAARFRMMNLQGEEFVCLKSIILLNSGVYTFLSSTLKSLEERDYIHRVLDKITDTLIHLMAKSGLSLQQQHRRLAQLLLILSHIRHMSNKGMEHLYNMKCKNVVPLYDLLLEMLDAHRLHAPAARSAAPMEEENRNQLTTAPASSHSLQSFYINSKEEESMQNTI
# Method in brief: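 HepG2 cells transiently transfected with GAL4-UAS reporter units for chimeric chicken ERα-Gal4, dosed 24 h with 3 nM 6-alpha-fluorotestosterone present. Reporter mRNA by RT-PCR and capillary electrophoresis; gain-of-signal fit versus DMSO.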
# [14] = molecular target: Estrogen receptor (Homo sapiens) (UniProt P03372); assay: ATG_hERa_XSP1: Attagene TRANS-FACTORIAL Multi-Species (XSP1) HepG2 Assay for human Estrogen Receptor (ESR1) (AID 2283780)
# Estrogen receptor (Homo sapiens), sequence (P03372 whole entry, looked up, the tested form may be a part): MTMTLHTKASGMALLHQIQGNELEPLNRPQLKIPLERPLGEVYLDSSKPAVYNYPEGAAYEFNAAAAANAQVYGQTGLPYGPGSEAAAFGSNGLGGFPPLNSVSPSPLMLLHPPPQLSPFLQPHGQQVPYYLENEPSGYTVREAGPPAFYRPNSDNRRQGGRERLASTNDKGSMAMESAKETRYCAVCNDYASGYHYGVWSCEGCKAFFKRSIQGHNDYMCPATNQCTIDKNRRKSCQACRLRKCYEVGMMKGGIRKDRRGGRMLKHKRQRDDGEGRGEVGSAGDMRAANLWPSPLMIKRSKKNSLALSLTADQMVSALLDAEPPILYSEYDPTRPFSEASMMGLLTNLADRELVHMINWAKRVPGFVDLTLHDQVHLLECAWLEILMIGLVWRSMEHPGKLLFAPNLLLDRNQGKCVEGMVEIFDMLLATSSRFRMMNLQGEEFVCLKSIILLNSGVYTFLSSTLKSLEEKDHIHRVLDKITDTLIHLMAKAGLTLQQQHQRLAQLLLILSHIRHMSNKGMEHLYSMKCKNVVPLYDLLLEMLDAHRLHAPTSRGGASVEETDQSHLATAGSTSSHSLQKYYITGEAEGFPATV
# Method in brief: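 HepG2 cells transiently transfected with GAL4-UAS reporter units and chimeric NR-Gal4 constructs; 24 h after dosing, reporter mRNA quantified by RT-PCR and capillary electrophoresis. Medium contained 3 nM 6-alpha-fluorotestosterone; activity fitted as gain-of-signal versus DMSO.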
# [15] = tested on: turtle Estrogen Receptor (ESR1), gene 101933533; assay: ATG_trERa_XSP1: Attagene TRANS-FACTORIAL Multi-Species (XSP1) HepG2 Assay for turtle Estrogen Receptor (ESR1) (AID 2283781)
# Method in brief: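 Turtle ERa as a GAL4 chimera in transiently transfected HepG2 cells; reporter mRNA quantified 24 h after dosing by RT-PCR and capillary electrophoresis. 3 nM 6-alpha-fluorotestosterone present; gain of signal versus DMSO.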
# [16] = ACEA_ER_AUC_viability: ACEA Biosciences xCELLigence Real-Time Cell Analysis on Estrogen Receptor Agonism for Viability (AID 2283782);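 note: hit means loss of impedance signal meaning reduced cell growth or viability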
# Method in brief: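 T47D cells preconditioned in phenol red-free RPMI with charcoal-stripped FBS, then dosed with 8-point 1:4 series from 100 uM (up to 0.5% DMSO). Impedance monitored up to ~80 h; area-under-curve loss versus DMSO taken as viability.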
# [17] = ArunA_NOG_BranchPointsPerNeurite: ArunA Biomedical's Neurite Outgrowth (NOG) Assay for Branch Points Per Neurite (AID 2283759)
# Method in brief: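 Automated image analysis traced neurites (processes >10 um) from valid cell bodies after Hoechst and βIII-tubulin staining. hNN cells from H9 embryonic stem cells, 48 h exposure. Fitted bidirectionally against DMSO.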
structure (smiles),measurement,setting,value
Cn1sc(Cl)cc1=O,AC50,[1],77.2 µM (active)
same,AC50,[2],80.7 µM (active)
CC(C)(C)c1cc(O)ccc1O,AC50,[3],33.7 µM (active)
same,AC50,[4],35.8 µM (active)
same,outcome,[5],inactive
same,outcome,[6],inactive
same,outcome,[7],inactive
same,outcome,[8],inactive
same,AC50,[9],20 µM (active)
same,AC50,[10],22.4 µM (active)
same,AC50,[1],90.9 µM (active)
same,AC50,[2],86.2 µM (active)
same,outcome,[11],inactive
same,outcome,[12],inactive
same,AC50,[13],8.92 µM (active)
same,AC50,[14],8.75 µM (active)
same,AC50,[15],8.26 µM (active)
same,AC50,[16],9.53 µM (active)
ClCC(Cl)CCl,outcome,[3],inactive
same,outcome,[17],inactive
same,outcome,[2],inactive
CCCCCCCCCl,outcome,[16],inactive
Cc1cc(=O)[nH]o1,outcome,[16],inactive
Nc1ccc(-c2ccc(N)c(Cl)c2)cc1Cl,outcome,[16],inactive
NC(=S)Nc1ccccc1,AC50,[16],60.6 µM (active)
ClC1=C(Cl)[C@]2(Cl)[C@@H]3[C@@H](Cl)[C@@H](Cl)C[C@@H]3[C@@]1(Cl)C2(Cl)Cl,outcome,[16],inactive
Nc1ccc(N=Nc2ccc(-c3ccc(N=Nc4c(S(=O)(=O)O)cc5cc(S(=O)(=O)O)c(N=Nc6ccccc6)c(O)c5c4N)cc3)cc2)c(N)c1,outcome,[16],inactive
C=CC(=O)N(C)C,AC50,[16],50 µM (active)
COS(=O)(=O)c1ccc(C)cc1,outcome,[16],inactive
COc1ccc(C(O)(c2cncnc2)C2CC2)cc1 (configuration not stated),AC50,[16],67.6 µM (active)
COP(=O)(OC)OC,outcome,[16],inactive
N#CCc1ccc(Cl)cc1,outcome,[16],inactive
CCOP(=S)(OCC)Oc1ccc(S(C)=O)cc1 (configuration not stated),outcome,[16],inactive
CCSC(C)CC1CC(=O)C(C(CC)=NOC/C=C/Cl)=C(O)C1 (configuration not stated),outcome,[16],inactive
OCC(O)CCl (configuration not stated),outcome,[16],inactive
NC(=O)CF,outcome,[16],inactive
COP(=S)(OC)Oc1c(Cl)cc(C)cc1Cl,outcome,[16],inactive
O=P(O)(O)CN(CP(=O)(O)O)CP(=O)(O)O,outcome,[16],inactive
ClCc1cccnc1,AC50,[16],50 µM (active)
CC1CCCCC1NC(=O)Nc1ccccc1 (configuration not stated),AC50,[16],26.2 µM (active)
COc1cc2c(cc1OC)[C@@]13CCN4CC5=CCO[C@H]6CC(=O)N2[C@H]1[C@H]6[C@H]5C[C@H]43,outcome,[16],inactive
O=C(O)Cc1ccccc1,AC50,[16],50 µM (active)
ClCc1ccccn1,AC50,[16],50 µM (active)
CC(C)=C[C@@H]1[C@@H](C(=O)OCc2coc(Cc3ccccc3)c2)C1(C)C,outcome,[16],inactive
O=CC=O,outcome,[16],inactive
CCCCCCCCC(=O)NCc1ccc(O)c(OC)c1,AC50,[16],50 µM (active)
Nc1cccc2ccccc12,AC50,[16],80.2 µM (active)
ClC1=C(Cl)[C@]2(Cl)[C@H]3[C@H]([C@H]4C=C[C@H]3C4)[C@@]1(Cl)C2(Cl)Cl,AC50,[16],83.2 µM (active)
Nc1cccc(Cl)c1,outcome,[16],inactive
O=C(CCl)CCl,AC50,[16],62.7 µM (active)
CCc1ccccc1N,outcome,[16],inactive
CC(=[OH+])/C=C(/C)[O-].CC(=[OH+])/C=C(/C)[O-].CC(=[OH+])/C=C(/C)[O-].[Fe],outcome,[16],inactive
